Assay [1] is described as follows: small molecules captured by biotinylated probe aFSTL3 – biochemical, small-molecule microarray, fluorescence 635/667, stem cell growth factor project, primary screen (AID 1064).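 Also: measures binding of the biotinylated anti-FSTL3 antibody to printed compounds.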 To be noted: higher = more signal.
The nature of assay [2]: binders from COS7 lysate, DM2A8 probe, primary screen, torsin A project, cell lysate, small-molecule microarray, fluorescence 635/667 (AID 1065). To be noted: higher = more signal, COS7 lysate expressing mutant human TOR1A.
A short description of assay [3]: small molecules captured by biotinylated probe aFGF2 – biochemical, small-molecule microarray, fluorescence 635/667, stem cell growth factor project, primary screen (AID 1067).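 Also: measures binding of biotinylated aFGF2 protein to printed compounds on slides; z-score merges feature fluorescence and signal-to-noise across triplicate slides.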 To be noted: higher = more signal.
Assay [4] in a line: small molecules captured by biotinylated probe aFGF10 – biochemical, small-molecule microarray, fluorescence 635/667, stem cell growth factor project, primary screen (AID 1071).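 Also: score merges 667 nm spot intensity and signal to noise from triplicate slides.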 To be noted: higher = more signal.
In assay [5] the target is Neurogenic locus notch homolog protein 2 (Homo sapiens) (UniProt Q04721). Put plainly: small molecules binding Notch2 protein – biochemical, small-molecule microarray, 635 nm fluorescence, stem cell growth factors, primary screen (AID 1073). To be noted: higher = more signal.
Sequence of Neurogenic locus notch homolog protein 2 (Homo sapiens) (Q04721 whole entry, looked up, canonical isoform): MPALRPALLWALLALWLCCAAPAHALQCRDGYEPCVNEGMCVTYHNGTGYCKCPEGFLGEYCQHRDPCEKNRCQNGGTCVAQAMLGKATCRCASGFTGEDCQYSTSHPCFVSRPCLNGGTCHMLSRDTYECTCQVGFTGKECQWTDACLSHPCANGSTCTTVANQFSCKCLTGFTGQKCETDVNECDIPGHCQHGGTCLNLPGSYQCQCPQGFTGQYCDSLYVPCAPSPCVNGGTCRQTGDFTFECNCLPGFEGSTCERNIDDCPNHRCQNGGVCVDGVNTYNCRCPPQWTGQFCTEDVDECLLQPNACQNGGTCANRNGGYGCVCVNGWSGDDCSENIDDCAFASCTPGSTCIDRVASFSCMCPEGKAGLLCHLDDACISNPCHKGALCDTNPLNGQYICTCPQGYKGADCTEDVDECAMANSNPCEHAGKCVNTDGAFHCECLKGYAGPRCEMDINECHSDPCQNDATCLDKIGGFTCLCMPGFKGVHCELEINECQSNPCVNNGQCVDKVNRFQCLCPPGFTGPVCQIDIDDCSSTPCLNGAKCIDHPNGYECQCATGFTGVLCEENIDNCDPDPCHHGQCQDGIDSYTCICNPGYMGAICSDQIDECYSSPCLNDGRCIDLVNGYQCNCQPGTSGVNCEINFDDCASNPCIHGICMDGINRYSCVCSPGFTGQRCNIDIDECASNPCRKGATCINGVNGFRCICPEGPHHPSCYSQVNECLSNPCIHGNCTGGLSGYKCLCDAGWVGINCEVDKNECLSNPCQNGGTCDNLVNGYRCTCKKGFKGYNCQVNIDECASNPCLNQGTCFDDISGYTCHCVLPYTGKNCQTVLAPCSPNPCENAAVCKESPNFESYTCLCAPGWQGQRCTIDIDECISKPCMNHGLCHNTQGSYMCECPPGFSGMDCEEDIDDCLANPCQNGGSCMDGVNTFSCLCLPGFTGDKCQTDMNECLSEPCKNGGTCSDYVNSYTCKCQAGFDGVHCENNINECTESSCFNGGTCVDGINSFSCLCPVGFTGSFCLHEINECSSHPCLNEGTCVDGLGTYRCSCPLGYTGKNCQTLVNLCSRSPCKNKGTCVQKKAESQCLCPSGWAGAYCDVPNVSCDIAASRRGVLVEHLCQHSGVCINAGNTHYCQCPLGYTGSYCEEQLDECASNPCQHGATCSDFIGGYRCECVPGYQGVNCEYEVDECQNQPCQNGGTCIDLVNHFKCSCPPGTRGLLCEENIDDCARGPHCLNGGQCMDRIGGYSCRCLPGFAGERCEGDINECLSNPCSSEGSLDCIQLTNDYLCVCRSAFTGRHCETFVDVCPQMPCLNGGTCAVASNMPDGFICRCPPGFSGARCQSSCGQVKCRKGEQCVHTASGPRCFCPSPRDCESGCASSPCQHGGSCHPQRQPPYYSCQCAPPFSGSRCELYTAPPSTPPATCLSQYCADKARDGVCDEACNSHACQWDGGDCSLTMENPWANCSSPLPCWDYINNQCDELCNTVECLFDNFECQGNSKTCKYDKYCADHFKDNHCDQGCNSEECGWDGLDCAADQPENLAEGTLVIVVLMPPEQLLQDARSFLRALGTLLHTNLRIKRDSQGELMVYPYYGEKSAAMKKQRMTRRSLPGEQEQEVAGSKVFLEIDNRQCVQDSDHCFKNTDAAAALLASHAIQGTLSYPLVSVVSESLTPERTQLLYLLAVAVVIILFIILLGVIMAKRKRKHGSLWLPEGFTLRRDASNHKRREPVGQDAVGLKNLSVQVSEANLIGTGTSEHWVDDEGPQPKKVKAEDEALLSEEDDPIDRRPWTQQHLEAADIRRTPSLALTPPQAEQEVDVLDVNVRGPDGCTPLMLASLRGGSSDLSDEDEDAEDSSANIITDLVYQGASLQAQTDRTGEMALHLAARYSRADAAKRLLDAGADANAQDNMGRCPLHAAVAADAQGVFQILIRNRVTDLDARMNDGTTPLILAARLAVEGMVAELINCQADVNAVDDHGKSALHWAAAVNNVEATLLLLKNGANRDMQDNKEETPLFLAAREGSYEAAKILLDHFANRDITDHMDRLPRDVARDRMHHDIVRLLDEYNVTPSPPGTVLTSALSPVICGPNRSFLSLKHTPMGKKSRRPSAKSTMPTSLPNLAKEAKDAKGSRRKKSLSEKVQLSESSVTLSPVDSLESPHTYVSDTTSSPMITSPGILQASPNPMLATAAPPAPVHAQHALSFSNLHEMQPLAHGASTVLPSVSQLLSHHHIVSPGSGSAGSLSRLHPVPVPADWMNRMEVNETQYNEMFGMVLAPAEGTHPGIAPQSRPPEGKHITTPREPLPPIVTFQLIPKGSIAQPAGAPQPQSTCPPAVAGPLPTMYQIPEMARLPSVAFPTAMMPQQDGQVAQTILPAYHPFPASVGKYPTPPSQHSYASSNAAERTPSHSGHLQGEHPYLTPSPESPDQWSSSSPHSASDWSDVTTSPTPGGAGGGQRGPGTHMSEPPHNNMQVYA
The target in assay [6] is Pro-neuregulin-1, membrane-bound isoform (Homo sapiens) (UniProt Q02297). The experiment in a line: small molecules binding neuregulin-1 protein – biochemical, small-molecule microarray, fluorescence 635/667, psychiatric disease protein project, primary screen (AID 1075).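 Also: score combines 667 nm spot fluorescence with signal to noise.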 To be noted: NRG1 binding, 635 nm fluorescence, higher = more signal.
The test system of assay [7] is Neuregulin-1 EGF-like domain. The experiment in a line: small molecules binding NRG1 EGF domain – biochemical, small-molecule microarray, 635 nm fluorescence, primary screen (AID 1081).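 Also: binding of the protein to compounds printed on small-molecule microarray slides.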 To be noted: higher = more signal.
Assay [8] can be described thus: FRG1 expression reporter modulators in myotubes – cell-based, C2C12 myotubes, firefly/Renilla luciferase, luminescence, FRG1 inhibition for FSHD, primary screen (AID 1084). To be noted: FRG1 promoter luciferase, higher = more signal, called active from +8 up or from −8 down.
Assay [9] is described as follows: small molecules captured by biotinylated probe aFST – biochemical, small-molecule microarray, fluorescence 635/667, stem cell growth factor project, primary screen (AID 1086).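 Also: score merges 667 nm fluorescence with signal-to-noise of each printed compound spot.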 To be noted: higher = more signal.
Assay [10] is described as follows: binders of probe aHhip on microarray, primary screen, stem cell growth factor project, biochemical, small-molecule microarray, fluorescence 635/667 (AID 1087).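 Also: score merges spot fluorescence at 667nm with spot signal to noise ratio.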 To be noted: higher = more signal.
Assay [11] concerns PRMT1 (protein arginine N-methyltransferase 1). The experiment in a line: small molecules binding arginine methyltransferase PRMT1 – biochemical, small-molecule microarray, 635 nm fluorescence, primary screen (AID 1088).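 Also: binding of Prmt1 protein to compounds spotted on small-molecule microarray slides.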 To be noted: higher = more signal.
Assay [12] is described as follows: growth effects on S. cerevisiae YJM789 – YJM789 clinical isolate, OD600, 24 h, basal, primary screen (AID 1089).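 Also: growth of clinical yeast isolate S. cerevisiae YJM 789 seeded 1000 cells per well; test concentration not given here.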 To be noted: higher = more signal, called active from +8 up or from −8 down.
Assay [13] can be described thus: S. pombe growth modifiers, basal conditions – strain 972, OD600, 24 h, no modulator, primary screen (AID 1090).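 Also: basal condition with compound alone and no growth modifier present; test concentration not given here.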 To be noted: S. pombe 972 growth, higher = more signal, called active from +8 up or from −8 down.
Assay [14] can be described thus: budding yeast growth modifiers under rapamycin – strain BY4716, OD600, 96 h, primary screen (AID 1091). Also: test concentration not given here. To be noted: S. cerevisiae BY4716 + rapamycin, higher = more signal, called active from +8 up or from −8 down.
For assay [15], the target named is Torsin-1A-interacting protein 2 (Homo sapiens) (UniProt Q8NFQ8). Put plainly: small molecules binding lysate-expressed LULL1 – cell lysate, human LULL1 lysate, 635/667 nm fluorescence, primary screen (AID 1092).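 Also: probe is lysate of COS7 cells overexpressing human LULL1; score merges per-feature 667 nm fluorescence with signal-to-noise.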 To be noted: small-molecule microarray, hLULL1 lysate binding, 635 nm fluorescence; higher = more signal.
Assay [16] can be described thus: optical density change of DRC41 E. coli – strain DRC41, OD650, 24 h, E. coli filamentation project, primary screen (AID 1093).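 Also: MC1000 strain lacking acrAB efflux and sulA so SOS filamentation is blocked; test concentration not given here.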 To be noted: E. coli DRC41 growth, higher = more signal, called active from +8 up or from −8 down.
Assay [17] in a line: probe aLefty2 binding to arrayed compounds – biochemical, biotinylated probe, 635/667 nm fluorescence, primary screen (AID 1094).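 Also: score merges spot fluorescence near 667 nm with spot signal-to-noise ratio.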 To be noted: small-molecule microarray, higher = more signal.
For assay [18], the system named is Noggin (protein binding on small-molecule microarray). Put plainly: small molecules binding Noggin protein – biochemical, 635/667 nm fluorescence, primary screen (AID 1095).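 Also: score merges 667 nm feature fluorescence with signal to noise over triplicate slides.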 To be noted: 635 nm fluorescence, higher = more signal.
The target of assay [19] is Neurogenic locus notch homolog protein 3 (Homo sapiens) (UniProt Q9UM47). The experiment in a line: small molecules binding NOTCH3 protein – biochemical, 635/667 nm fluorescence, primary screen (AID 1096). To be noted: small-molecule microarray, 635 nm fluorescence, higher = more signal.
Sequence of Neurogenic locus notch homolog protein 3 (Homo sapiens) (Q9UM47 whole entry, looked up): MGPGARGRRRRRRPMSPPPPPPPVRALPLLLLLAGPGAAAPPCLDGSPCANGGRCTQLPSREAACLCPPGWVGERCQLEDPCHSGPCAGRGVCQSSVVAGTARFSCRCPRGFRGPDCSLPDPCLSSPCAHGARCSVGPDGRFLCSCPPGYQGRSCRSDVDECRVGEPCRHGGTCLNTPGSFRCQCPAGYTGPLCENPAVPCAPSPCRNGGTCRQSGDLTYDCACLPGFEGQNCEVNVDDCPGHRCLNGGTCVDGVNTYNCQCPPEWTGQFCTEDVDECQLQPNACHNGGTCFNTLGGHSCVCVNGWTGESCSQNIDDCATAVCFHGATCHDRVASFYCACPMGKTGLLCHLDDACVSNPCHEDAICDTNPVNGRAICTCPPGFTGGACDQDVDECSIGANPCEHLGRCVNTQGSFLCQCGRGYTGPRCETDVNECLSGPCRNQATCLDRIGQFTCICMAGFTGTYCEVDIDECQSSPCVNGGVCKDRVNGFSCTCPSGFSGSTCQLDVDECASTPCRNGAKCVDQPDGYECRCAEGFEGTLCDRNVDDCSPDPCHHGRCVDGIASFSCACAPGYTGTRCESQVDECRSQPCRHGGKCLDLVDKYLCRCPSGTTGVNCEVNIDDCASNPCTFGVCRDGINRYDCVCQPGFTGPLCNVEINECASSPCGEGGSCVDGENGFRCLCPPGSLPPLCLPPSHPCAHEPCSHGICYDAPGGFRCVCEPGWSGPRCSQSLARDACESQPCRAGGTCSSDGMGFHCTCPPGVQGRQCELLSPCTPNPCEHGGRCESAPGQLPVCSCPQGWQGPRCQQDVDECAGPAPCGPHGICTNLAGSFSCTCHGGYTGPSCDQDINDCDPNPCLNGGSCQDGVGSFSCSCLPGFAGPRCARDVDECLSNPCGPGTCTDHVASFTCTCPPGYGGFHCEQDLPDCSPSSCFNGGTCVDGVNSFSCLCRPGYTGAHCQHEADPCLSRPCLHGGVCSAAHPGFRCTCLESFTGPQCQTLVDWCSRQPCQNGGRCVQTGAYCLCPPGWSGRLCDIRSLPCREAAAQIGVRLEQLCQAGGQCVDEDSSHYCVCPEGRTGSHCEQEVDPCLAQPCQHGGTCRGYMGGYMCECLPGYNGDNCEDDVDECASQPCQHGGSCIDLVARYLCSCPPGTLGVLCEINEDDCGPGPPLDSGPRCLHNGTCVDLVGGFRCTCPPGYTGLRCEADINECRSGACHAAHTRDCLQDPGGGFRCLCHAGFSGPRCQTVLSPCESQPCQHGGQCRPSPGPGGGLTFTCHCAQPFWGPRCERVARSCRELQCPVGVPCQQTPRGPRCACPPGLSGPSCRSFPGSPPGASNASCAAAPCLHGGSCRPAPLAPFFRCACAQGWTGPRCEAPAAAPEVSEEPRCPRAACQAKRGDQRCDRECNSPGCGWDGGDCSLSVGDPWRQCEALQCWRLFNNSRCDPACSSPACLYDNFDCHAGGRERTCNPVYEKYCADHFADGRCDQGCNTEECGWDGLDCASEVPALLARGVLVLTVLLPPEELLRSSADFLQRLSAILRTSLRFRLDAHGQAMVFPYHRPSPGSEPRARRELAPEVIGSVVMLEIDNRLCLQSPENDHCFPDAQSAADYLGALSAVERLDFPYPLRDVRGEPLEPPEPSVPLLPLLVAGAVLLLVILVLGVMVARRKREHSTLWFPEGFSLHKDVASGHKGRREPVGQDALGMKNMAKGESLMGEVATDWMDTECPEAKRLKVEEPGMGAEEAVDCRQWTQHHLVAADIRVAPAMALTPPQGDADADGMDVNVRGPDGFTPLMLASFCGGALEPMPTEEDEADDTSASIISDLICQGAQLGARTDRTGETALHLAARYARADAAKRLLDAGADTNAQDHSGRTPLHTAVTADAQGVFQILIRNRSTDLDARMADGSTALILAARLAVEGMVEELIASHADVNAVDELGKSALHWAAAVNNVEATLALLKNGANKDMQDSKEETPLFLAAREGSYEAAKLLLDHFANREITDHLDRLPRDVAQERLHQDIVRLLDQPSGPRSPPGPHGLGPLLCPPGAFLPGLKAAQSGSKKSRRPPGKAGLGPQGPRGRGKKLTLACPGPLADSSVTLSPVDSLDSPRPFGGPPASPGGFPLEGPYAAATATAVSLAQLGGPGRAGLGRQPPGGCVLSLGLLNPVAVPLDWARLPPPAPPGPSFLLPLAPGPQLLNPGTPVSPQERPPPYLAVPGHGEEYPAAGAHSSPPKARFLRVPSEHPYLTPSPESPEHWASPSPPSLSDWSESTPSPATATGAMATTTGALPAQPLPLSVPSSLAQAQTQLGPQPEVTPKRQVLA
Assay [20] is described as follows: probe aEGFR binding to arrayed compounds – biochemical, biotinylated probe, 635/667 nm fluorescence, primary screen (AID 1097).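 Also: probe is a biotinylated anti-EGFR antibody binding compounds printed on slides; score combines fluorescence near 667 nm and signal to noise of each spot.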 To be noted: small-molecule microarray, higher = more signal.

Activity calls are given as the source filed them.

The text below walks through data of PubChem BioAssay.

`O=C1[C@H]2[C@H]3[C@H](O)[C@H](O)CC(=NOC[C@@H](O)COCc4ccco4)[C@@H]3CC[C@H]2C(=O)N1Cc1ccc2c(c1)OCO2`: the composite z-score in [1] was -0.622; in assay [2], 2.39; in assay [3], -0.292; in [4], -0.738; in assay [5], -0.541; in assay [6] it was -0.285. For the same compound, the composite z-score was 1.1 in [7]; -0.0769 in assay [9]; 0.2 in assay [10]; 1.4 in assay [11]; -0.689 in assay [15]; -0.172 in assay [17]. Besides, the composite z-score was 1.17 in assay [18], -0.177 in assay [19] and -0.0177 in assay [20]. The z-score is -0.196 (inactive) in assay [8]; 0.421 (inactive) in [12]; 0.674 (inactive) in assay [13]; 0.463 (inactive) in assay [14]; 2.06 (inactive) in assay [16].
With `CON=C(C)CCN1CCCCc2nc(C)c(C)cc21`, the composite z-score in assay [1] worked out at 0.367; in assay [2], 1.01; in assay [3], 0.0121; in [4] it was 0.241; in assay [5], 0.133; in [6], 0.525. Further, the composite z-score is 0.93 in assay [7]; 0.437 in assay [9]; -0.0296 in [10]; 0.46 in assay [11]; 0.799 in [15]; 0.0945 in assay [17]. Also, the values for the composite z-score in assay [18], in assay [19] and in [20] were 0.572, 0.397 and 0.0978, respectively. In addition, the z-score in assay [8] is 0.997 (inactive); in assay [12] it was -0.114 (inactive); in [13], -0.0037 (inactive); in assay [14], -0.508 (inactive); in assay [16], 0.165 (inactive).
For the compound `COCCNC(=O)OCC1CCCC2(CC(OC(=O)NCc3cccc4ccccc34)CC(CCC(=O)N[C@@H](C)C(=O)OC)O2)O1` (stereo not given in full), the composite z-score is -0.486 in assay [1]; 0.0192 in [2]; -0.0692 in assay [3]; 0.662 in [4]; 0.668 in assay [5]; 0.737 in assay [6]. Also, the composite z-score was 1.03 in assay [7]; 0.311 in assay [9]; -0.0994 in assay [10]; 1.55 in assay [11]; 1.29 in assay [15]; -0.145 in assay [17]. Also, the composite z-score was 1.18 in assay [18], 1.05 in assay [19] and -0.0978 in assay [20]. Besides, the z-score in assay [8] is -1.43 (inactive); in assay [12], 1.48 (inactive); in [13], 1.4 (inactive); in assay [14], 2.67 (inactive); in assay [16], 0.22 (inactive).
With `COc1cccc([C@H]2Oc3ccc(OC)cc3C(=NO[C@@H](C)c3cc(-c4c(C)cc(C)cc4C)no3)[C@@H]2O)c1`, the composite z-score is 2.15 in assay [1]; -0.187 in assay [2]; -0.238 in assay [3]; -1.44 in assay [4]; -2.2 in [5]; -0.144 in [6]. The composite z-score in assay [7] is -0.393; in [9], -0.391; in assay [10], -0.45; in [11], -0.506; in assay [15], -0.141; in assay [17], 0.25. Moreover, the composite z-score in assay [18] was -2.14; in assay [19] it was -2.58; in assay [20] it was -0.434. For the same compound, the z-score in [8] is -3.59 (inactive); in assay [12], 0.463 (inactive); in [13], 1.49 (inactive); in assay [14], 0.626 (inactive); in assay [16] it was -0.169 (inactive).
On to `CC1(C)O[C@H]2O[C@H]([C@H](O)CON=C3[C@H]4CCn5c(=O)n(-c6ccccc6)c(=O)n5[C@H]4[C@H](O)[C@@H]4O[C@H]34)[C@H](O)[C@H]2O1`, for which the composite z-score in assay [1] is -0.278; in [2], 0.0391; in [3], -0.154; in assay [4], 0.157; in [5], 0.0872; in assay [6], 0.762. Besides, the composite z-score in assay [7] is -0.431; in [9], -0.081; in assay [10], -0.0994; in assay [11] it was -0.626; in assay [15], -0.122; in [17], -0.212. The values for the composite z-score in assay [18], in [19] and in [20] were 0.426, -0.412 and -0.219, respectively. Also, the z-score in [8] is -0.027 (inactive); in assay [12], -0.638 (inactive); in assay [13], -0.347 (inactive); in assay [14], -0.215 (inactive); in assay [16], 0.321 (inactive).
